A selection: hits, their analogues and other compounds. The true share with any hit is near 4.6%.
D1 PAM: potentiators of human D1 dopamine receptor; P21728; HEK293 TREx D1 cells, calcium flux, dopamine EC20 potentiation; potentiation, % at 10 µM; actives 0.036% (n = 360,000); AID 504651; in the data active = potentiation above about 30%; also: 0% is about no effect
D1 ag: human D1 receptor agonism. P21728. HEK293 T-REx D1 cells, calcium flux, agonist mode. activation, % at 2 µM. actives 1% (n = 360,000). AID 504660; also: 0% is about no effect
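Tetracycline-induced HEK293 TREx D1 cells, force-coupled to calcium signalling, were dye-loaded with a no-wash calcium kit. Compound was pin-added after a 10 s baseline. Fluorescence was read kinetically at 1 cycle/s for 180 s, with calcium rises flagged as agonism.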
TRHR enhancer: TRH receptor (human) allosteric enhancement. P34981. TRHR cells, fluo-8 calcium fluorescence, EC20 TRH enhancement. enhancement, % at 2 µM. actives 0.66% (n = 360,000). AID 493056; in the data active = enhancement above about 30%; also: 0% is about no effect
Target sequence (P34981 whole entry, looked up): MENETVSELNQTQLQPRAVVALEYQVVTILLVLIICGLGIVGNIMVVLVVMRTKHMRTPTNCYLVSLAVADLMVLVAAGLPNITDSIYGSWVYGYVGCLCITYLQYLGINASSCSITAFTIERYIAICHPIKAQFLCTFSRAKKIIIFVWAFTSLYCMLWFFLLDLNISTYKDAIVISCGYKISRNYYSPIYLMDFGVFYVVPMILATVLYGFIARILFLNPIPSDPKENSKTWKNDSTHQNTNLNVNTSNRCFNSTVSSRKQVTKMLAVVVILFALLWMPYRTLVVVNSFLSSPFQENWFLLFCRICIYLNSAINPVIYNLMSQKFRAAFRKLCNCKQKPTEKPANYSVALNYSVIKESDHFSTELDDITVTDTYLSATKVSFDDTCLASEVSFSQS
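Enhancer read-out: after compound pinning and an initial kinetic agonist-mode read, an EC20 of TRH (10 nM final) was injected and fluo-8 calcium signal (Ex 480/Em 530) followed at 1 s/cycle for 100 cycles in TRHR-expressing cells.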
TRHR ag: TRH receptor (human) agonism; activation, % at 2 µM; TRHR cells, calcium flux fluo-8, FDSS agonist mode; actives 0.18% (n = 360,000); also: 0% is about no effect
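In this calcium-flux screen, cells bearing human TRHR are dye-loaded with fluo-8, baselined for 10 cycles, then exposed to library compounds; positive kinetic calcium responses during the agonist phase mark hits, with TRH as control.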
D1 antag: antagonists of human D1 dopamine receptor | P21728 | HEK293 TREx D1 cells, calcium flux, dopamine EC80; active compounds read low | activity change, negative = inhibition, % at 10 µM | actives 3.2% (n = 360,000); in the data active = activity change below about -30%; also: % is scaled to controls: 0 for no effect and ±100 for the full control effect
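Calcium flux readout: force-coupled, inducible Hek293 Trex D1 line, cells induced overnight at 30 C with tetracycline, dye-loaded 30–90 min at RT. Antagonism scored against EC80 dopamine challenge given 180 s after compound.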
Active calls of the source: *; / = not tested or not shown; ! = not active in a repeat. Rule as the data show it, unless noted: active = activation above about 30%; inactive = the rest.

SMILES | D1 PAM | D1 ag | TRHR enhancer | TRHR ag | D1 antag
Cc1cccn2c3c(c(=O)nc12)C(c1ccc(F)cc1)CC(=O)N3 (stereo not given) | 0 | 5 | 1 | 0 | -7
CCN(CC)CCNC(=O)c1sc2ncccc2c1-n1cccc1 | 0 | 5 | 1 | 1 | -36*
Cc1coc2c1c(C)cc1oc(=O)c(CC(=O)NCC(=O)O)c(C)c12 | 1 | 1 | 1 | 1 | -3
CN1CCN(CCOCCOc2ccc(Br)cc2Cl)CC1 | -8 | 5 | -2 | 1 | 2
CCC(C)c1ccccc1NC(=O)C(C)OC(=O)c1ccco1 (stereo not given) | 0 | 0 | 6 | 0 | -4
Cc1cc(Cl)ccc1Oc1ncnc2oc(-c3ccccc3)cc12 | 0 | 3 | 1 | 0 | 2
CCn1c(/C=C/c2ccccc2)nc2ccccc21 | -10 | -1 | -5 | 0 | -39*
CNC(=O)C1CC(=O)N(Cc2ccc3c(c2)OCO3)C(=Nc2ccc(OC)cc2)S1 (stereo not given) | -6 | 10 | 17 | -1 | -30*
Cc1ccc(-n2nc3c(=O)n(CC(=O)NC(C)C)nc(C)c3c2C)cc1 | -2 | 1 | 6 | -1 | -35*
Cc1ccc(-n2nc(C(=O)N(C)c3ccccc3Cl)c3c4ccccc4n(C)c3c2=O)cc1 | 4 | 2 | 8 | 56* | 12
COc1ccc(C2Nc3ccccc3C(=O)N2Cc2ccccc2)cc1 (stereo not given) | -4 | 4 | -2 | -1 | -39*
CC(C)CC(C(=O)NC(=O)NCc1ccccc1)N1C(=O)c2ccccc2C1=O (stereo not given) | -9 | 2 | -1 | 0 | -79*
Cc1ccc(S(=O)(=O)N2CCC(c3ccncc3)CC2)c(C)c1 | -2 | 15 | -2 | 0 | -34*
COc1ccc(CCNC(=O)CCc2cn(Cc3ccccc3Cl)c3ccccc23)c(OC)c1 | -2 | 4 | -7 | 1 | -36*
O=C(CCNC(=O)c1ccccc1)Oc1ccc([N+](=O)[O-])cc1 | -6 | 6 | -4 | 1 | -46*
Cc1ccc(S(=O)(=O)N2CCCCC2)cc1C(=O)NCc1ccccn1 | 3 | -3 | 2 | 1 | 14
Cc1ccccc1CN1c2ccccc2-c2nc(SCC(N)=O)ncc2S1(=O)=O | -5 | 5 | -2 | 0 | 9
CC(=O)Nc1ccc(S(=O)(=O)NNC(=O)COc2ccc(C)cc2)cc1 | -19 | 0 | 0 | 0 | -33*
CN(c1cccc(NC(=O)CN(c2ccc(Cl)c(Cl)c2)S(=O)(=O)c2ccccc2)c1)S(C)(=O)=O | 7 | 4 | 5 | 0 | -10
C=C(C)c1cccc(C(C)(C)NC(=O)N2CCN(C)CC2)c1 | -3 | 1 | -3 | 0 | 1
Cc1ccc(NC(=O)N(Cc2nc3ccccc3c(=O)[nH]2)Cc2cccs2)cc1 | -8 | 2 | 7 | 0 | -46*
CC(=O)Nc1ccc(C(=O)NC2CCSc3ccccc32)cc1 (stereo not given) | -8 | 1 | -1 | 0 | -16
CCOC(=O)Cn1c(-c2ccccc2)ccc(C#N)c1=O | -5 | 1 | -2 | -1 | 7
C=CCc1ccccc1OCC(O)CN1CCN(c2ccccc2F)CC1 (stereo not given) | -20 | 7 | -4 | 1 | -61*
CCCn1c(=O)c2ccccc2n2c(SC(C)C(N)=O)nnc12 (stereo not given) | 1 | -1 | -1 | 0 | 15
SMILES | D1 PAM | D1 ag | TRHR enhancer | TRHR ag | D1 antag
O=C(Cc1ccc(S(=O)(=O)N2CCOCC2)s1)Nc1cc(C(F)(F)F)cc(C(F)(F)F)c1 | -8 | 6 | -4 | 1 | 3
Cc1ccc(-n2c(=O)c3c4c(sc3n(Cc3ccccc3C)c2=O)CCC4)cc1C | 1 | 1 | 3 | 0 | -72*
C=C[C@@H]1c2cc(C)ccc2N(S(=O)(=O)c2ccc(C)cc2)[C@H](c2ccccc2C(F)(F)F)C1(C#N)C#N | -3 | 1 | -6 | 1 | -35*
Cc1oc2ccc(O)c(CN(C)C)c2c1C(=O)c1ccccc1 | 0 | 0 | 4 | 0 | 8
Cc1ccc(S(=O)(=O)N2CCN(C(=O)COC(=O)CCOc3ccccc3C)CC2)cc1 | -18 | 12 | -2 | 0 | -36*
Cc1nc(Br)c(Br)c(C)c1Br | -9 | 5 | 1 | 1 | -31*
COc1cc(Cl)c(C)cc1NC(=O)CN(C)Cc1cccc(OC)c1OC | -8 | 50* | -6 | -1 | 10
CCCc1cc(=O)[nH]c(SCc2cc(=O)oc3cc(C)c(C(C)C)cc23)n1 | -6 | 1 | 2 | 1 | -10
CCn1ccc2c(OCC(=O)Nc3ccc(C)c(Cl)c3)cccc2c1=O | 1 | 1 | 3 | 0 | /
O=C(NCCc1c[nH]c2ccccc12)/C(=C\c1cccs1)NC(=O)c1ccccc1 | -7 | 0 | -2 | 0 | -42*
CCOc1ccccc1C(=O)NC1CCN(Cc2ccccc2)CC1 | 0 | 0 | -3 | 0 | -31*
CCOc1ccc(CC(=O)N/N=C(\C)c2cccnc2)cc1 | -6 | 9 | -8 | 0 | -36*
COc1cc(/C=C2\SC(=S)N(NC(=O)c3ccccc3OC)C2=O)ccc1O | 10 | 49* | 7 | 29 | -7
COc1ccccc1-c1cc(C(=O)NC2CCCC2)no1 | -8 | 3 | 12 | 0 | -32*
O=C(Cn1c(=O)n(Cc2nc(-c3ccccc3)no2)c(=O)c2cc3c(cc21)OCO3)Nc1ccccc1 | 0 | 1 | 0 | 1 | 2
O=C(O)C(=O)/C(=C\c1cccc2ccccc12)c1ccc2ccccc2n1 | -3 | 31* | -2 | 3 | 3
CC(C)Cn1c(SCC(=O)NC(=O)Nc2ccc3c(c2)OCCO3)nc2ccccc2c1=O | 4 | 1 | -2 | 0 | 24
COC(=O)c1cn(NC(=O)/C=C/c2cccc(OC)c2OC)c(=O)c2ccccc12 | -7 | 1 | -2 | 0 | 1
COc1ccc(S(=O)(=O)c2c(Nc3c(C)cccc3C)sc(C(=O)c3ccc4c(c3)OCO4)c2N)cc1 | -1 | 31* | 5 | 1 | 13
COc1ccc(CCNc2nccn(-c3ccc(C)c(C)c3)c2=O)cc1OC | -4 | 4 | 14 | 0 | -44*
COC(=O)c1ccccc1NC(=O)CCC(=O)N1CCSc2ccccc21 | -7 | 1 | -3 | 0 | -4
COc1ccc(-c2[nH]c(-c3ccc4c(c3)OCO4)nc2-c2ccccc2)cc1 | -5 | 3 | -8 | -1 | -76*
COc1ccc(-c2noc(COc3ccc(C)c(C)c3)n2)cc1OC | -5 | 9 | -8 | 1 | -45*
Cc1noc(C)c1COc1ccc(C(=O)O)cc1 | 0 | 1 | 32* | 0 | 26
